HPGD inh: blocks human HPGD enzyme activity. Potency, µM, inactives show at the highest dose activity change, negative = inhibition, usual class: inhibitors. P15428. 150,000 tested, 4.3% active. AID 894. purified HPGD, NADH fluorescence kinetic, PGE2 substrate; also: potency is read from the fitted curve at half-maximal effect
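20 nM HPGD preincubated 15 min at room temperature with compound in 50 mM Tris-HCl pH 8, 0.01% Tween 20. Started with 1 mM NAD+ and 30 uM prostaglandin E2; NADH fluorescence (360/450 nm) read 5 times over 30-s intervals, last minus first.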
ALDH1A1 block: blocks purified human ALDH1A1 activity; P00352; Purified ALDH1A1, NADH fluorescence, propionaldehyde substrate; Potency, µM (top dose mostly 75.3 µM), without a hit: at the highest dose activity, negative = inhibition, most hits filed as inhibitors; 220,000 tested, 7.3% active; AID 1030;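 also: potency is read from the fitted curve at half-maximal effect; plate controls were no enzyme wells and a reference inhibitor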
Target sequence (P00352 whole entry, looked up): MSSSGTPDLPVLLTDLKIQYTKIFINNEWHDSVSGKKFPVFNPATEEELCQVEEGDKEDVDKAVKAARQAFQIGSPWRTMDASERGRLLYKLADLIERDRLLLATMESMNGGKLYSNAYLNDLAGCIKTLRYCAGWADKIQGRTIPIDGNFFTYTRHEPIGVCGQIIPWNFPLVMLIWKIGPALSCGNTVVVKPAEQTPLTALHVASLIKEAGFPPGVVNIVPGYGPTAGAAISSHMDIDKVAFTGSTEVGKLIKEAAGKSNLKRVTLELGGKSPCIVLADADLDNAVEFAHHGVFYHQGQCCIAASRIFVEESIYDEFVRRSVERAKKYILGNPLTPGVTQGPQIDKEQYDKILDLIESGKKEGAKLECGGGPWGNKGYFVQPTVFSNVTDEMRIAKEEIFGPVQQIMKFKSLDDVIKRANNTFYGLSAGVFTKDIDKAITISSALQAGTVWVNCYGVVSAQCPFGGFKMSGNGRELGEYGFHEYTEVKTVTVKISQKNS
Lamin A splicing: changes lamin A minigene splicing in HeLa cells | HeLa LMNA splicing GFP/RFP minigene ratio, 48 h | Potency, µM (doses to about 46.1 µM), inactives show at the top dose ratio change, negative = inhibition, actives largely listed as inhibitors | 200,000 tested, 0.01% active | AID 1487; active = well fitted inhibition curve with a large enough effect in the signal ratio, with a control signal flat, not every such curve was filed as active; inconclusive = small, poorly fitted or top-dose-only effect, or effect the other way, or a change in a side signal; the % refers to the signal ratio; also: potency is read from the fitted curve at half-maximal effect
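S3 HeLa stable clones carrying a lamin A-EGFP splicing minigene plus DsRed2 were seeded at 600 cells/well in Opti-MEM with 2% FBS, pin-dosed and incubated 48 h at 37°C. Acumen cytometry (488 nm) gave the GFP/RFP total-intensity ratio.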
12-hLO inh: inhibitors of human 12-lipoxygenase (ALOX12). P18054. purified 12-hLO, xylenol orange hydroperoxide absorbance. Potency, µM (series often up to 57.1 µM), for inactives: at the highest dose activity change, negative = inhibition, hits mostly inhibitors. 150,000 tested, 0.12% active. AID 1452; active = well fitted inhibition curve with a large enough effect; inconclusive = small, poorly fitted or top-dose-only effect; also: potency is read from the fitted curve at half-maximal effect; nearly all actives have a fitted effect of over 55% in size
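150 nM 12hLO, 25 mM Hepes pH 7.0 + 0.01% Triton X-100; cpd preinc 15 min RT; 40 uM arachidonic acid, 30 min RT; Fe-XO 30 min; A573/A405 ratio as read-out.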
PNC assembly inh: perinucleolar compartment assembly inhibition. activity change (PNC), negative = inhibition, % at 10 µM. 140,000 tested, 3.1% active. PC3M PTB-GFP, PNC prevalence imaging, 16 h; hits give low values;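 active = readout at or below -70, meaning at least 70% loss of cells showing the perinucleolar compartment, a nuclear body marking cancer cells; inconclusive = readout between -30 and a set limit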;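 also: plate controls were DMSO wells for no effect and camptothecin positive control wells for full effect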
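Read-out is percentage of cells bearing a perinucleolar compartment, from automated 20x imaging of fixed, Hoechst-stained PC3M PTB-GFP cells. Cells were seeded 4 h, then exposed 16 h to compound (23 nl of library stock) in duplicate plates.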
Numbers without * were called inactive; ? = inconclusive; . = no result given; [ ] = another dose, or the depositor's remark. An excerpt weighted towards active compounds, which were near 10% of everything screened. Unless noted, calls follow the shape of the dose curve; as a rule, active = well fitted inhibition curve with a large enough effect (not every such curve was filed as active); inconclusive = small, poorly fitted or top-dose-only effect, or another doubt; inactive = no such curve, though single readings can be large or run the other way. Unless noted, % is scaled to controls: 0 for no effect and ±100 for the full control effect.

SMILES	HPGD inh	ALDH1A1 block	Lamin A splicing	12-hLO inh	PNC assembly inh
O=C(NCc1ccco1)c1cccc(S(=O)(=O)N2CCCCC2)c1	-17%	?	-16%	-1%	-100*
COc1ccc(S(=O)(=O)NC(C)C(=O)Nc2ccccc2F)cc1 (stereo unspecified)	-7%	1%	0%	-4%	?
O=[N+]([O-])c1cccc(NC(=S)NCc2ccncc2)c1	.	9.5µM*	.	.	.
COc1cccc(C(=O)Nc2cccc(C(=O)NC3=NN(c4c(Cl)cc(Cl)cc4Cl)C(=O)C3)c2)c1	-25%	-1%	-13%	-2%	38
Cc1ccccc1NC(=O)Cn1c(O)c(N=NC(=O)c2ccccc2O)c2ccccc21	-13%	-4%	-9%	2%	14
O=C(O)/C=C\c1c2ccc(=O)c(O)c-2oc2c(O)c(O)ccc12	2.8µM*	3%[13.5 µM]	.	-24%[11.4 µM]	.
c1ccc(Oc2cccc(CN3CCOCC3)c2)cc1	25µM*	?	-7%	11%	-8
O=C(c1ccncc1)N1CCC2(CC1)CCN(c1ccncc1)CC2	-3%	-4%	.	0%	.
Cc1cccc(Nc2n[nH]c(C)c2[N+](=O)[O-])c1	11µM*	0%	-12%	-10%	0
CSc1ccc(NC(=O)CC(C)=O)cc1	-4%	-4%	4%	-5%	-12
CC(=O)Oc1cccc(N2C(=O)C3C(C2=O)C2C=CC3C23CC3)c1 (stereo unspecified)	-14%	20µM*	9%	-4%	-7
CCN(CC)C(=O)c1sc2c(c1C)c(=O)n(-c1ccc(C)c(C)c1)c(=O)n2Cc1cccc(Cl)c1	.	.	-12%[46 µM]	.	.
CCOC(=O)N1CCN(C(=O)c2ccc3c(=O)n(-c4ccc(OC)cc4)c(=S)[nH]c3c2)CC1	-4%	3%	3%	0%	23
Cc1ccc(C(=O)N/N=C2\CC3CC=CC23)c(C)c1 (stereo unspecified)	.	5%	.	.	.
CCOC(=O)C1(CCCc2ccccc2)CCN(C(=O)c2ccoc2)CC1	.	4µM*	.	.	.
COc1ccc(OCC(=O)Nc2nnc(S(=O)(=O)N3CCc4ccccc43)s2)cc1	.	.	28%[46 µM]	.	.
CC(=O)Nc1ccc(N2C(=O)c3ccc(C(=O)Nc4nnc(SCc5ccc(F)cc5)s4)cc3C2=O)cc1	.	2%	-17%[46 µM]	.	.
COCCn1c(SCC(=O)Nc2ccc(Br)cc2)nc2c([nH]c3ccccc32)c1=O	.	.	8%[46 µM]	.	.
c1cncc(-c2nccc(NCc3cccs3)n2)c1	.	11µM*	?	.	.
COc1ccc(Nc2nc(-c3sc(NC(C)=O)nc3C)cs2)cc1	?	32µM*	?	-11%	-12
COc1ccc(N2C(=O)CC(N3CCN(c4ccc(S(C)(=O)=O)cc4)CC3)C2=O)cc1 (stereo unspecified)	-12%	22µM*	12%	-2%	24
CNc1ccnc(-c2ccccc2C(F)(F)F)n1	-1%	18%	-7%	-1%	.
CCOC(=O)N1CCN(S(=O)(=O)c2ccc(OCC(=O)OC)c(C)c2)CC1	-10%	3%	-11%	3%	-84*
N#Cc1c(-c2ccco2)c2c([nH]c1=S)CCCC2	16µM*	20µM*	-8%	0%	?
COc1cccc(-n2c(SC3CCOC3=O)nc3ccccc3c2=O)c1 (stereo unspecified)	-13%	-8%	-12%	0%	-100*
SMILES	HPGD inh	ALDH1A1 block	Lamin A splicing	12-hLO inh	PNC assembly inh
Cc1ccc(C(=O)OCC(=O)NC(=O)c2cccn2C)cc1	-10%	-8%	4%	-1%	-81*
CNc1nc(N/N=C/c2cc3c(cc2[N+](=O)[O-])OCO3)nc(Nc2ccccc2)n1	.	3%	.	.	.
CSC1=NCCN1C(=O)c1ccc2c(c1)OCO2	.	11µM*	2%	-11%	-16
Cc1ccc(Nc2nnc(-c3ccc(N4CCOCC4)c([N+](=O)[O-])c3)c3ccccc23)cc1	-16%	?	-9%	0%	?
COc1ccc(N2C(=O)/C(=C/c3ccc([N+](=O)[O-])cc3)N=C2C)c(OC)c1	.	-12%	17%[46 µM]	.	.
Cc1ccc(NCc2ccccc2OCc2ccccc2F)cc1	-22%	0%	?	-7%	-18
Cc1ccc(NC(=O)N2CCC(CN3CCCCCC3)CC2)c(Cl)c1	.	.	2%[46 µM]	.	.
CCCCCn1c(=O)c2ccccc2n2c(CCl)nnc12	.	25µM*	.	.	.
N=c1sccn1CC(=O)Nc1ccc(S(N)(=O)=O)cc1	.	7.1µM*	-3%[46 µM]	.	.
COc1cc(OC)c(NC(=O)c2cc(CN3CCOCC3)on2)cc1Cl	.	.	-14%[46 µM]	.	.
CCc1cc2c(=O)n(Cc3ccco3)c(SCC(=O)N(C)C3CCS(=O)(=O)C3)nc2s1 (stereo unspecified)	.	10µM*	3%[46 µM]	.	.
CC(Sc1nc(-c2ccccc2)cc(C(F)(F)F)n1)C(=O)N1CCCC1 (stereo unspecified)	-14%	12%	-12%	-4%	0
COc1ccc(S(=O)(=O)Nc2cc(C(=O)NCCC(C)C)ccc2N2CCOCC2)cc1	-1%	14µM*	?	-8%	26
Cc1cnc(C(=O)Nc2ccc(C(=O)N3CCCCC3)cc2)cn1	0.28µM*	-3%	10%	-3%	4
COc1ccccc1NC(=O)c1ccc(S(=O)(=O)N(C)C)cc1	-6%	-10%	-6%	-3%	?
O=C(Nc1ccccc1)C1=C[C@H](c2coc3ccccc3c2=O)C[C@H](OCc2ccc(CO)cc2)O1	.	-7%	.	.	.
O=C(NC(=S)NNC(=O)[C@H]1C[C@@H]1c1ccccc1)c1ccc(F)cc1	.	25µM*	.	.	.
Cc1ccc(NC(=O)Cn2cnc3c(cnn3C(C)(C)C)c2=O)cc1	-12%	-5%	4%	0%	-100*
COC(=O)[C@@]1(Cc2ccc(OC)cc2)[C@H]2c3cc(C(=O)N(C)C)n(Cc4ccccc4)c3C[C@H]2CN1C(=O)c1ccccc1	-3%	-1%	.	-5%	.
O=C(c1ccco1)N1CCC2(CC1)CCN(c1ccccc1)CC2	-9%	?	.	0%	.
CCOC(=O)N=Nc1c(O)n(CC)c2ccccc12	-3%	-6%	-1%	1%	-9

Bioassay records as filed in PubChem BioAssay.
